Source: publication PMC5540273 (PLoS ONE, 2017)

Tests used:
Details in all cases: concentration: 1 μM, replicates: in singlicate; n = 1
[1] = test system: T1, RSK4(Kin.Dom.1-N-terminal)
T1 construct: gene RPS6KA6

[2] = test system: T2, RSK4(Kin.Dom.2-C-terminal)
T2 construct: gene RPS6KA6

S6K1 = test system: S6K1
SBK1 = test system: SBK1
SGK2 = test system: SGK2
SGK3 = test system: SGK3
SGK = test system: SGK
SIK2 = test system: SIK2
SIK = test system: SIK
SLK = test system: SLK
SNARK = test system: T3, SNARK
T3 construct: gene NUAK2

SNRK = test system: SNRK
SRC = test system: SRC
SRMS = test system: SRMS
SRPK1 = test system: SRPK1
SRPK2 = test system: SRPK2
SRPK3 = test system: SRPK3
STK16 = test system: STK16
STK33 = test system: STK33
STK35 = test system: STK35
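Note: KINOMEscan kinase panel screen.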

| SMILES | %Inh [1] | %Inh [2] | %Inh (S6K1) | %Inh (SBK1) | %Inh (SGK2) | %Inh (SGK3) | %Inh (SGK) | %Inh (SIK2) | %Inh (SIK) | %Inh (SLK) | %Inh (SNARK) | %Inh (SNRK) | %Inh (SRC) | %Inh (SRMS) | %Inh (SRPK1) | %Inh (SRPK2) | %Inh (SRPK3) | %Inh (STK16) | %Inh (STK33) | %Inh (STK35) |
| --- | --- | --- | --- | --- | --- | --- | --- | --- | --- | --- | --- | --- | --- | --- | --- | --- | --- | --- | --- | --- |
| COc1cccc(NC(=O)NCCNc2ccnc(Nc3ccc(F)cc3)n2)c1 [GSK1379879] | 0% | 0% | 0% | 40% | 12% | 2% | 3% | 4% | 0% | 7% | 0% | 0% | 0% | 0% | 0% | 0% | 3% | 0% | 0% | 1% |
| COc1cc(Nc2nccc(N3CCC(NS(=O)(=O)c4ccc(NC(C)=O)cc4)CC3)n2)cc(OC)c1OC [GSK1379825] | 0% | 3% | 0% | 14% | 15% | 0% | 9% | 61% | 0% | 48% | 0% | 0% | 35% | 0% | 67% | 0% | 8% | 94.8% | 0% | 52% |
| CCn1c(-c2nonc2N)nc2c(-c3ccccc3)ncc(OCCCN)c21.O=C(O)C(F)(F)F.O=C(O)C(F)(F)F [GSK260205] | 67% | 90.3% | 44% | 9% | 0% | 71% | 1% | 36% | 11% | 99.1% | 0% | 57% | 0% | 0% | 22% | 0% | 0% | 0% | 0% | 0% |
| Cl.Cl.NC(CNC(=O)c1cc(Br)c(-c2ccnc3[nH]ccc23)s1)c1ccccc1 (stereo not shown) [GSK1322949] | 0% | 16% | 39% | 51% | 16% | 66% | 46% | 6% | 4% | 20% | 74% | 0% | 0% | 0% | 80% | 80% | 83% | 61% | 53% | 20% |
| O=C(Nc1c(F)cccc1F)c1cc(C(=O)c2ccccc2F)c[nH]1 [GSK1326180] | 1% | 0% | 0% | 52% | 18% | 5% | 11% | 0% | 0% | 0% | 0% | 0% | 0% | 0% | 18% | 1% | 0% | 0% | 16% | 0% |
| CN1CCN(Cc2ccc(NC(=O)Nc3ccc(N(C)c4ccnc(Nc5ccc(CS(C)(=O)=O)cc5)n4)cc3)cc2)CC1.Cl [GW827654] | 6% | 57% | 17% | 0% | 58% | 21% | 53% | 15% | 22% | 97.3% | 59% | 10% | 3% | 0% | 92.3% | 31% | 82% | 80% | 0% | 18% |
| CC(C)NCC(Cc1ccccc1)NC(=O)c1cc(Br)c(-c2ccnc3[nH]ccc23)s1.Cl.Cl (stereo not shown) [GSK1383281] | 5% | 20% | 56% | 45% | 0% | 66% | 59% | 0% | 4% | 0% | 89% | 0% | 0% | 0% | 43% | 0% | 0% | 46% | 96.6% | 0% |
| Cc1cc(-c2c(-c3ccc(F)cc3)ncn2CCCN2CCOCC2)nc(N)n1 [SB-222517] | 20% | 0% | 11% | 18% | 0% | 3% | 0% | 2% | 0% | 18% | 0% | 0% | 22% | 26% | 0% | 0% | 19% | 0% | 0% | 0% |
| COC(=O)Nc1nc2cc(Oc3ccc(NC(=O)Nc4cccc(SC)c4)cc3)ccc2[nH]1.Cl [GW697999] | 0% | 0% | 9% | 0% | 0% | 8% | 11% | 0% | 0% | 33% | 7% | 0% | 61% | 0% | 38% | 17% | 0% | 3% | 0% | 0% |
| CN(c1ccc2c(c1)nc(NCc1ccccc1)n2C)c1ccnc(Nc2ccc(CS(C)(=O)=O)cc2)n1.Cl [GW811603] | 0% | 0% | 0% | 0% | 24% | 0% | 13% | 10% | 9% | 38% | 0% | 0% | 32% | 5% | 0% | 30% | 34% | 54% | 0% | 0% |
| COc1cc(Nc2nccc(N3CCC(NC(=O)Nc4ccc5c(c4)OCO5)C3)n2)cc(OC)c1OC (stereo not shown) [GSK1379766] | 0% | 14% | 17% | 10% | 0% | 11% | 0% | 0% | 8% | 36% | 13% | 0% | 0% | 0% | 45% | 0% | 0% | 72% | 0% | 0% |
| Nc1ncnc2scc(-c3ccc(NC(=O)Cc4cc(F)ccc4F)cc3)c12.O=C(O)C(F)(F)F [SB-731254-M] | 17% | 18% | 46% | 27% | 27% | 23% | 18% | 11% | 5% | 28% | 23% | 11% | 13% | 30% | 10% | 25% | 3% | 1% | 6% | 0% |
| CCn1cnc2c(NCc3ccccc3)ncnc21 [SKF-96418] | 9% | 0% | 17% | 0% | 2% | 3% | 2% | 0% | 0% | 0% | 0% | 0% | 0% | 26% | 0% | 47% | 18% | 0% | 0% | 0% |
| COc1cc(Nc2ccnc3cc(-c4ccncc4)ccc23)cc(OC)c1OC.Cl [GW494610] | 19% | 0% | 17% | 100% | 5% | 2% | 19% | 74% | 91.5% | 49% | 0% | 0% | 96.1% | 0% | 0% | 0% | 18% | 0% | 0% | 6% |
| CN(C)CCNS(=O)(=O)c1ccc(-c2ccnc3[nH]ccc23)cc1 [GSK977620] | 25% | 22% | 32% | 47% | 0% | 32% | 4% | 11% | 14% | 71% | 73% | 0% | 6% | 0% | 45% | 0% | 0% | 62% | 66% | 15% |
| CN(C)CCOc1ccc(-c2cc(-c3ccc(Cl)c(O)c3)c(-c3ccncc3)[nH]2)cc1.Cl.Cl [SB-684387] | 0% | 25% | 6% | 12% | 10% | 20% | 24% | 27% | 4% | 98% | 9% | 9% | 92.2% | 3% | 0% | 30% | 0% | 14% | 0% | 0% |
| CC(C)(C)c1ccc(C(=O)Nc2cn3cc(-n4ccnc4)ccc3n2)cc1 | 29% | 0% | 8% | 0% | 11% | 60% | 2% | 10% | 9% | 6% | 79% | 16% | 0% | 0% | 0% | 0% | 0% | 19% | 0% | 0% |
| O=C(Nc1n[nH]c2nc(-c3cccc(O)c3)ccc12)C1CC1 [SB-711805] | 52% | 14% | 0% | 4% | 14% | 13% | 28% | 0% | 0% | 48% | 0% | 7% | 0% | 15% | 45% | 0% | 32% | 83% | 0% | 0% |
| Cc1cc(-c2ccnc(Nc3cccc(C#N)c3)n2)cc(C)c1O [GSK1440913] | 0% | 0% | 0% | 28% | 29% | 6% | 55% | 15% | 0% | 21% | 27% | 0% | 7% | 0% | 78% | 54% | 92.2% | 90.4% | 32% | 25% |
| Cc1ccc(C)c(NC(=O)Nc2ccc(C)c(-c3ccc(C(=O)Nc4ccncc4)cc3)c2)c1 [GSK1398473] | 0% | 18% | 3% | 14% | 0% | 8% | 0% | 0% | 3% | 17% | 0% | 5% | 8% | 0% | 26% | 0% | 0% | 8% | 3% | 6% |
